Data taken from PubChem BioAssay (Tox21).
Values without a mark were called inactive. Results filed as inconclusive are left out. Entries that show only a call come without a potency. Activity calls are given as the source filed them. Unless noted, calls follow the shape of the dose curve; as a rule, active = well fitted curve in the direction sought with a large enough effect in the repeat runs; inconclusive = weak or mixed curves; inactive = no such curve, though single readings can be large; an effect the other way counts as inactive or inconclusive.

How the values were obtained:
[1] = qHTS assay to identify small molecule antagonists of the sonic hedgehog signaling (Shh) pathway (AID 1259369; calls by dose curve; also: nearly all actives have a fitted effect of over 45% in size; also: potency is read from the fitted curve at half-maximal effect)
How it was run: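 Read-out is luminescence from a firefly luciferase gene controlled by the Gli1 response element, in 3T3Gli1-Luc cells pre-incubated 4hr then exposed to compounds and conditioned medium for 24hr.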

[2] = target: Estrogen receptor beta (Homo sapiens) (UniProt Q92731); test: qHTS assay to identify small molecule agonists of the estrogen receptor beta (ER-beta) signaling pathway (AID 1259377; active = well fitted activation curve with a large enough effect in the signal ratio in the repeat runs, not every such curve was filed as active; the % refers to the signal ratio)
Estrogen receptor beta (Homo sapiens), sequence (Q92731 whole entry, looked up, the tested form may be a part): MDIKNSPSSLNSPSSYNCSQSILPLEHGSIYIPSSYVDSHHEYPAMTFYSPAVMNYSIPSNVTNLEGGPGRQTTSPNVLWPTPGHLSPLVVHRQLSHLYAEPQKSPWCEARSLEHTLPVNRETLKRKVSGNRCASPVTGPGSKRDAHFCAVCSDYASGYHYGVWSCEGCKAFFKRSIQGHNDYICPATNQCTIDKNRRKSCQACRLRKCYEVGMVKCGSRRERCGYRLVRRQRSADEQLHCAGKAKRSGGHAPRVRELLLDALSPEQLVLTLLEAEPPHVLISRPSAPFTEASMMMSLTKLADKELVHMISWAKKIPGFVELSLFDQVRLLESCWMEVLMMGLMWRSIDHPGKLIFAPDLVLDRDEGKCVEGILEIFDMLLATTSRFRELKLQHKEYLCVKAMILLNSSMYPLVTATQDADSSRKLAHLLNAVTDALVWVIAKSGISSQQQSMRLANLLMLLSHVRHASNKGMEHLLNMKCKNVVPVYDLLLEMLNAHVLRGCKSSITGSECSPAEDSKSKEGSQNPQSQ
How it was run: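 Agonist mode cell assay in GripTite HEK293T cells expressing an ER-beta fusion that drives beta-lactamase from an Upstream Activator Sequence; 16 hr compound exposure at 37C, then 2 h LiveBLAzer B/G FRET substrate at room temperature, fluorescence read-out.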

[3] = target: Estrogen receptor beta (Homo sapiens) (UniProt Q92731); test: qHTS assay to identify small molecule antagonists of the estrogen receptor beta (ER-beta) signaling pathway (AID 1259378; active = well fitted inhibition curve with a large enough effect in the signal ratio in the repeat runs, not every such curve was filed as active; the % refers to the signal ratio)
How it was run: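 Antagonist mode: compounds added to beta-lactamase reporter HEK293T ER-beta-UAS cells stimulated with E2 (1nM final), 16 hr at 37C. LiveBLAzer B/G FRET substrate, 2 hours room temperature, fluorescence read-out.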

[4] = qHTS assay to identify small molecule agonists of the androgen receptor (AR) signaling pathway in the presence of an antagonist - cell viability counter screen (AID 1259379);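 also: MDA-kb2 human breast cancer cells carrying an MMTV luciferase reporter; series mostly up to about 92 µM; nearly all actives have a fitted effect of over 25% in size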
How it was run: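 Each compound was tested at 15 concentrations on MDA-kb2 cells in the presence of 3.0uM nilutamide. Viability was measured by CellTiter-Fluor fluorescence after a 16 hr incubation at 37C in a CO2-free atmosphere.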

[5] = qHTS assay to identify small molecule antagonists of the estrogen receptor beta (ER-beta) signaling pathway - cell viability counter screen (AID 1259382);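 also: HEK293T cells carrying ER-beta-UAS-bla reporter stimulated with estradiol; series mostly up to about 92 µM; nearly all actives have a fitted effect of over 55% in size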
How it was run: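 CellTiter-Glo ATP luminescence measured after the LiveBLAzer read in the same wells; ER-beta-UAS-bla HEK293T cells, 16 hr compound treatment with 1nM 17-beta-estradiol agonist at 37C, 5% CO2.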

[6] = target: Estrogen receptor (Homo sapiens) (UniProt P03372); test: qHTS assay to identify small molecule agonists of the estrogen receptor alpha (ER-alpha) signaling pathway in the presence of an antagonist (AID 1259383; calls by dose curve; also: top concentration of the series differs between compounds; nearly all actives have a fitted effect of over 15% in size)
Estrogen receptor (Homo sapiens), sequence (P03372 whole entry, looked up): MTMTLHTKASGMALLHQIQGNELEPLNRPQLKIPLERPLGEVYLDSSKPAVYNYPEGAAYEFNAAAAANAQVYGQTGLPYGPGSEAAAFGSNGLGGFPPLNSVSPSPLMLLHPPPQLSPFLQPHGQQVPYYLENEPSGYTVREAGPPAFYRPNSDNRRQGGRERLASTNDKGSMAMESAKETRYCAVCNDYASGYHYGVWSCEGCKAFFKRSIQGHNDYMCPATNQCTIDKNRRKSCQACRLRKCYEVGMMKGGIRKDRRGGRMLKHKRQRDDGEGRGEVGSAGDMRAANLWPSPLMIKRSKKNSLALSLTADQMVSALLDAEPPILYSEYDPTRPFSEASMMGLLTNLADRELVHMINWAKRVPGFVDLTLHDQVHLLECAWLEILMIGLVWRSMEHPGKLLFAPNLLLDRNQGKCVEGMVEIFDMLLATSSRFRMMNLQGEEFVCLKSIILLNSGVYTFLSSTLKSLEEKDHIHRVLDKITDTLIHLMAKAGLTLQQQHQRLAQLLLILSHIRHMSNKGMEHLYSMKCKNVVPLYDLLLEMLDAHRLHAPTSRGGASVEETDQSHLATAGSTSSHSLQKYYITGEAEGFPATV
How it was run: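 Luminescent ERE-luciferase reporter, VM7Luc4E2 cells (endogenous ER-alpha); 10.0nM ICI-182,780 final; 15-point compound titration; 22hr at 37C; ONE-Glo, 30min RT.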

[7] = qHTS assay to identify small molecule agonists or antagonists of the thyroid stimulating hormone receptor (TSHR) signaling pathway - wild type cell line counter screen (AID 1259384; calls by dose curve)
How it was run: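 Counter screen in untransfected Hek293: compounds (15-point titration, triplicate) plus phosphodiesterase inhibitor Ro20-1724 added after 18 h plating; 30 min RT. Intracellular cAMP via competitive d2/cryptate immunoassay, 1 h incubation.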

[8] = target: Thyrotropin receptor (Homo sapiens) (UniProt P16473); test: qHTS assay to identify small molecule antagonists of the thyroid stimulating hormone receptor (TSHR) signaling pathway (AID 1259385; calls by dose curve; also: nearly all actives have a fitted effect of over 20% in size)
Thyrotropin receptor (Homo sapiens), sequence (P16473 whole entry, looked up): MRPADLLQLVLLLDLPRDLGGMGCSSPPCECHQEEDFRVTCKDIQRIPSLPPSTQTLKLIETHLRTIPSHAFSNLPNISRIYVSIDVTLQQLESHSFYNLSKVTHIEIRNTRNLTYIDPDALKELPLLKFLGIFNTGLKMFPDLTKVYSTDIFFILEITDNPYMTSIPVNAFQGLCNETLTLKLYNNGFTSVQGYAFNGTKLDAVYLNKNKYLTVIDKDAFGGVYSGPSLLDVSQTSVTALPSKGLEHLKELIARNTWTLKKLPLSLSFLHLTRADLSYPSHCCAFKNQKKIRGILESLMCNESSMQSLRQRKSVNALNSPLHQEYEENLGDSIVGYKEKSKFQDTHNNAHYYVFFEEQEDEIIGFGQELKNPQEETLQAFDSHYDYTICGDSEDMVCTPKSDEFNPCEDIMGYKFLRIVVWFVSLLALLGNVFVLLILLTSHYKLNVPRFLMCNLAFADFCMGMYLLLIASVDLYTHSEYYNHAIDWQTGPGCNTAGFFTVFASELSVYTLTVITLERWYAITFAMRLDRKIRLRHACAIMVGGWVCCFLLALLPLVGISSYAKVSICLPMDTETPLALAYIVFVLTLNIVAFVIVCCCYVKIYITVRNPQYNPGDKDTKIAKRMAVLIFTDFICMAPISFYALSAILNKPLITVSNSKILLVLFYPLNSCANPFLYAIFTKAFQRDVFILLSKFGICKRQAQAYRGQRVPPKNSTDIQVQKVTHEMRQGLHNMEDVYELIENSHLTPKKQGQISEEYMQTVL
How it was run: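 Antagonist mode: compound-treated TSHR-expressing HEK293 cells were stimulated with 1.5 ng/mL TSH (final) in presence of Ro20-1724 for 30 min at RT. HTRF cAMP detection after 1 h; each compound tested at 15 concentrations, triplicate.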

[9] = target: Progesterone receptor (Homo sapiens) (UniProt P06401); test: qHTS assay to identify small molecule antagonists of the progesterone receptor (PR) signaling pathway (AID 1346795; active = well fitted inhibition curve with a large enough effect in the signal ratio in the repeat runs, not every such curve was filed as active; the % refers to the signal ratio; also: potency is read from the fitted curve at half-maximal effect)
Progesterone receptor (Homo sapiens), sequence (P06401 whole entry, looked up): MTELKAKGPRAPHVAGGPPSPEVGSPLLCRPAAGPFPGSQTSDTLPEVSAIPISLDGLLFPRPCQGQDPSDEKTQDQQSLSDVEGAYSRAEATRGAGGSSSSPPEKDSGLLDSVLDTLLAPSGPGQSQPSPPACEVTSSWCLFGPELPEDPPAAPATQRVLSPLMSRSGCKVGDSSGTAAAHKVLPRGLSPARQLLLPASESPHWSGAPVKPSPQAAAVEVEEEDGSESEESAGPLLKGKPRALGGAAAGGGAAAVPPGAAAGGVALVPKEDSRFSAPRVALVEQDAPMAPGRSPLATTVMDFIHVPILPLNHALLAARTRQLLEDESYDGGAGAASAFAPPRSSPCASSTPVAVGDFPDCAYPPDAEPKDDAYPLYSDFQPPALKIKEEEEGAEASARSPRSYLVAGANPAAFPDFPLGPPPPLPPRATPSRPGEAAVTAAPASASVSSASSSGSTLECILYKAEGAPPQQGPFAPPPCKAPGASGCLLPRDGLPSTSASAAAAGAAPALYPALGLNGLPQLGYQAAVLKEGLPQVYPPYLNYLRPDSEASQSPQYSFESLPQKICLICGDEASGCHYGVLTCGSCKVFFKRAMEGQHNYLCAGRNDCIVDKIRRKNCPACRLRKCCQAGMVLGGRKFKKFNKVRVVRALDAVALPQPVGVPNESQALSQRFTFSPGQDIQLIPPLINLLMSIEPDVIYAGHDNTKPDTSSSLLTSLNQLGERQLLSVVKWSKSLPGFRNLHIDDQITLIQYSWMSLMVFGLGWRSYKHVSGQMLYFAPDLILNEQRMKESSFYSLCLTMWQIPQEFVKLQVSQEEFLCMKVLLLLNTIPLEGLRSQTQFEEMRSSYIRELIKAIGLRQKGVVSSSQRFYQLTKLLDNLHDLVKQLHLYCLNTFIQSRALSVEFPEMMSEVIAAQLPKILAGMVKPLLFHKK
How it was run: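 Antagonist mode: compounds tested against 1 nM (final) promegestone stimulation in HEK293T cells expressing PR-UAS-bla reporter, 16 hr at 37C, 5% CO2; beta-lactamase activity detected via B/G FRET substrate after 2 hr at room temperature.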

[10] = qHTS assay to identify small molecule antagonists of the progesterone receptor (PR) signaling pathway - cell viability counter screen (AID 1346798); also: nearly all actives have a fitted effect of over 50% in size; also: potency is read from the fitted curve at half-maximal effect
How it was run: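 Counter screen for cytotoxicity: viability of PR-UAS-bla HEK293T cells was measured with CellTiter-Glo luminescence following 16 hr compound exposure in the presence of R5020.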

[11] = qHTS assay to identify small molecule agonists of the progesterone receptor (PR) signaling pathway - cell viability counter screen (AID 1346799; calls by dose curve; also: nearly all actives have a fitted effect of over 45% in size; also: potency is read from the fitted curve at half-maximal effect)
How it was run: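 Cells (PR-UAS-bla HEK293T) are plated at 3,000/well in 2% charcoal-stripped FBS medium, rested 6 hr, dosed and incubated 16 hr at 37C. CellTiter-Glo is then added and luminescence measured after 30 min at room temperature.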

[12] = qHTS assay to identify small molecule antagonists of the TGF-beta/Smad signaling pathway - cell viability counter screen (AID 1346824); also: nearly all actives have a fitted effect of over 50% in size
How it was run: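 Cytotoxicity counter-screen run in the same wells as the beta-lactamase Smad reporter read: CellTiter-Glo luminescence after 30 min at room temperature. HEK 293T SBE-bla cells had 5 hr compound exposure at 37 C with TGF-beta1 (0.25 ng/mL stock).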

[13] = qHTS assay to identify small molecule agonists of the TGF-beta/Smad signaling pathway - cell viability counter screen (AID 1346829); also: top concentration of the series differs between compounds; nearly all actives have a fitted effect of over 45% in size
How it was run: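 Cytotoxicity counter screen: CellTiter-Glo luminescence (30 min, room temperature) measured in the SBE-bla HEK 293T reporter wells after 5 hr compound treatment at 37 C and the 2 hr substrate step.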

[14] = qHTS assay to identify small molecule agonists of the TGF-beta/Smad signaling pathway (AID 1346859; active = well fitted activation curve with a large enough effect in the signal ratio in the repeat runs, not every such curve was filed as active; the % refers to the signal ratio; also: series mostly up to about 77 µM)
How it was run: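 Reporter line: HEK 293T with stably integrated SBE-controlled beta-lactamase. Compound exposure lasts 5 hr at 37 C and 5% CO2; substrate loading follows for 2 hr at room temperature, with emission read at 460 and 530 nm.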

[15] = target: Thyrotropin-releasing hormone receptor (Homo sapiens) (UniProt P34981); test: qHTS assay to identify small molecule antagonists of the thyrotropin-releasing hormone receptor (TRHR) signaling pathway (AID 1346877; active = well fitted inhibition curve with a large enough effect in the repeat runs, not every such curve was filed as active; also: series mostly up to about 51 µM)
Thyrotropin-releasing hormone receptor (Homo sapiens), sequence (P34981 whole entry, looked up): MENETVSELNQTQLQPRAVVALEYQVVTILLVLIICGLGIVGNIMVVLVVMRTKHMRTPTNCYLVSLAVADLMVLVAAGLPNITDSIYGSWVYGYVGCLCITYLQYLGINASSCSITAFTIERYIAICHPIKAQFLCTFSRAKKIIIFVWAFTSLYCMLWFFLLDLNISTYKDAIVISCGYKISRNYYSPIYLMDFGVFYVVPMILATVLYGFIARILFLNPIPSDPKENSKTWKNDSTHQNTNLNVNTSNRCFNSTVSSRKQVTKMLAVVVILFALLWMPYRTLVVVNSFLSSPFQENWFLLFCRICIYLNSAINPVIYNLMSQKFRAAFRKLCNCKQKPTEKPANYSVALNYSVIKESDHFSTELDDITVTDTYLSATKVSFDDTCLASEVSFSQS
How it was run: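 Calcium signal in dye-loaded TRHR/HEK293 cells; compounds added 5 min before TRH (1 nM final); fluorescence monitored 3 min at 1 s steps.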

[16] = target: Thyrotropin-releasing hormone receptor (Homo sapiens) (UniProt P34981); test: qHTS assay to identify small molecule agonists of the thyrotropin-releasing hormone receptor (TRHR) signaling pathway (AID 1346891; calls by dose curve;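 also: HEK293 cells expressing TRHR with calcium dye readout; series mostly up to about 58 µM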)
How it was run: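 Cells: TRHR-Hek293, seeded and incubated 18 h. Dye loading: 2 h at 37 °C. Compound added from DMSO stock by pin tool. Read-out: kinetic calcium fluorescence over 3 min.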

[17] = qHTS assay to identify small molecule agonists of the estrogen receptor beta (ER-beta) signaling pathway - cell viability counter screen (AID 1259380); also: nearly all actives have a fitted effect of over 30% in size; also: potency is read from the fitted curve at half-maximal effect
How it was run: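 Compounds dissolved in DMSO were pin-transferred onto ER-beta-UAS-bla HEK293T cells that had settled 6 hr, and exposure ran 16 hr at 37C. Following the reporter read, CellTiter-Glo luminescence after 30 min at room temperature indicated cytotoxicity.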

[18] = qHTS assay to identify small molecule agonists of the estrogen receptor alpha (ER-alpha) signaling pathway in the presence of an antagonist - cell viability counter screen (AID 1259386);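 also: series mostly up to about 92 µM; cells exposed to compounds for 22 h at 37 °C before the viability read; nearly all actives have a fitted effect of over 30% in size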
How it was run: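 Using estrogen-depleted VM7Luc4E2 cells, the 15-concentration compound series was applied together with 10.0nM ICI-182,780 and incubated 22hr at 37C/5% CO2. Cell viability was then scored by CellTiter-Fluor.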

[19] = target: Progesterone receptor (Homo sapiens) (UniProt P06401); test: qHTS assay to identify small molecule agonists of the progesterone receptor (PR) signaling pathway (AID 1346784; calls by dose curve; also: nearly all actives have a fitted effect of over 30% in size)
How it was run: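 Cells (PR-UAS-bla HEK 293T, GripTite) were plated in assay medium containing 2% charcoal-stripped FBS and incubated 6 hr. Test compounds in DMSO were added for 16 hr at 37C. FRET substrate was then loaded for 2 hr at room temperature before fluorescence reading.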

Row | SMILES | Potency [1] | outcome [2] | Potency [3] | Potency [4] | outcome [5] | Potency [6] | outcome [7] | Potency [8] | Potency [9] | Potency [10] | Potency [11] | outcome [12] | outcome [13] | outcome [14] | outcome [15] | Potency [16] | Potency [17] | Potency [18] | Potency [19]
1 | ICCc1ccccc1 | 16.9 µM (active) | inactive | inactive | inactive | inactive | inactive | inactive | inactive | 59.9 µM (active) | 59.9 µM (active) | 59.9 µM (active) | inactive | inactive | inactive | inactive | inactive |  |  | 
2 | CCN(CCCc1ccccc1)CCCc1ccccc1 | inactive | inactive |  |  |  | inactive | inactive |  | inactive |  |  | inactive | inactive |  | inactive | inactive | 11.9 µM (active) | inactive | 
3 | O=c1[nH]cnc2c1ncn2[C@@H]1O[C@H](CO)[C@@H](O)[C@H]1O | inactive | inactive | inactive | inactive | inactive |  | inactive | inactive |  | inactive |  | inactive | inactive | inactive | inactive | inactive | inactive |  | inactive
4 | CN(CC1(C)CCCO1)S(=O)(=O)c1ccc(Cl)c(S(N)(=O)=O)c1 (centres undefined) | inactive | inactive |  | inactive | inactive |  | inactive | inactive | inactive | inactive | inactive | inactive | inactive | inactive | inactive | inactive | inactive | inactive | inactive
